POLI inh – DNA polymerase iota (human) inhibition | Q9UNA4 | Pol iota fluorescent replication assay, 10 min | Potency, µM (series often up to 115 µM), for inactives: at the top dose activity, negative = inhibition, usual class: inhibitors | 390,000 compounds, 1% hits
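Pol iota at 10 nM preincubated 15 min with compounds at room temperature; reaction started with fluorescent substrate, 50 nM final. Fluorescence read kinetically at 0 and 10 min; buffer-only wells as negative control.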
WRN helicase inh – blocks human WRN helicase | Q14191 | WRN helicase unwinding, fluorescent forked duplex, kinetic | Potency, µM (series often up to 114 µM), without a hit: at the highest dose activity change, negative = inhibition, usual class: inhibitors | 360,000 compounds, 0.46% hits; further: on the % scale 0 is the no-effect control and ±100 the full control effect; nearly all actives have a fitted effect of over 55% in size
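Kinetic fluorescence helicase assay: unwinding of a quenched forked DNA duplex (100 nM final) with 2 mM ATP final raises red fluorescence (525/598 nm). Compounds sat 15 min at room temperature with 20 nM WRN beforehand.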
POLB inh – inhibitors of human DNA polymerase beta; Potency, µM (doses to about 114 µM), for the others: at the top dose activity change, negative = inhibition, usual class: inhibitors; AID 485314; P06746; 340,000 compounds, 1.3% hits; Pol beta primer extension/strand displacement, fluorescence kinetic; further: on the % scale 0 is the no-effect control and ±100 the full control effect
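Pol beta (10 nM) and compounds were preincubated 15 min at room temperature, then 50 nM substrate (final) started primer extension/strand displacement. Reads were taken at 0 and 10 min; concentration-response data were fitted to a four-parameter Hill equation.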
FEN1 inhibitor – inhibitors of human flap endonuclease 1; AID 588795; P39748; Recombinant FEN1 flap cleavage, fluorescence, 15 min; 390,000 compounds, 0.35% hits; Potency, µM (series often up to 114 µM), for inactives: top-dose activity change, negative = inhibition, usual class: inhibitors; further: on the % scale 0 is the no-effect control and ±100 the full control effect; nearly all actives have a fitted effect of over 65% in size
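FEN1 at 10 nM, compound pretreatment for 15 min (room temperature), 50 nM final substrate to initiate; endpoint reads at 0 and 15 min; DMSO-only plates used as vehicle background.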
POLH inh – DNA polymerase eta (human) inhibition; Q9Y253; recombinant Pol eta, fluorescent DNA replication assay; Potency, µM (series often up to 114 µM), without a hit: top-dose activity change, negative = inhibition, most hits filed as inhibitors; 390,000 compounds, 1.2% hits; AID 588591; further: on the % scale 0 is the no-effect control and ±100 the full control effect
Target sequence (Q9Y253 whole entry, looked up): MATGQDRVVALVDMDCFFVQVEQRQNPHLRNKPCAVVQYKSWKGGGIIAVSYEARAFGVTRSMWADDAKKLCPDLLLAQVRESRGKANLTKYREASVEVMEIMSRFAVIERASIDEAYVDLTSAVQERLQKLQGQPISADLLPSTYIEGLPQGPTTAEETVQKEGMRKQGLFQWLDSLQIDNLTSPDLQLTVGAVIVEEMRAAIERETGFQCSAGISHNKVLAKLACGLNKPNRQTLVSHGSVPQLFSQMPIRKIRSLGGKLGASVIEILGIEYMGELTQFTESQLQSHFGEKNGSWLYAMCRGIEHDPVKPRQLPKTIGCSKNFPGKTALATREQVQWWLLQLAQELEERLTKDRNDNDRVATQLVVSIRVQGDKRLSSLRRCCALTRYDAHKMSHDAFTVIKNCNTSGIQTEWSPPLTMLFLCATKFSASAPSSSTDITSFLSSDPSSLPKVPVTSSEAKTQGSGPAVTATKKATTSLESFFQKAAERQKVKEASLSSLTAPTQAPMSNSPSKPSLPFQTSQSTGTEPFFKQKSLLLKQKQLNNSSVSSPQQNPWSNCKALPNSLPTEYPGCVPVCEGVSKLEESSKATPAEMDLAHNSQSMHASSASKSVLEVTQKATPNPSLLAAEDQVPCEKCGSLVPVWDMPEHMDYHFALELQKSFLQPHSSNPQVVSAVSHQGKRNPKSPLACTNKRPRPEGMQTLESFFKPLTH
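Fluorescent replication assay: 50 nM final substrate added after a 15 min room-temperature compound preincubation with 10 nM enzyme. Signal taken at 0 min and again at 10 min.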
POLK inh – inhibitors of human DNA polymerase kappa | 400,000 compounds, 0.53% hits | Potency, µM (highest dose often 107 µM), inactives show top-dose activity, negative = inhibition, usual class: inhibitors | purified Pol kappa, fluorescent DNA synthesis assay, 10 min | Q9UBT6; further: on the % scale 0 is the no-effect control and ±100 the full control effect
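50 nM final substrate added after 15 min RT preincubation of 10 nM Pol kappa with compound; fluorescence read at 0 and 10 min.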
The depositor's hits bear a star; ? = inconclusive; . = no result given; ! = a repeat was not active; [ ] = dose if it differs, or a comment. A selection: hits, their analogues and other compounds. The true share with any hit is near 2.4%. The call rests on the fitted dose curve; in most records, active means well fitted curve in the direction sought with a large enough effect; inconclusive means small, poorly fitted or top-dose-only effect, or another doubt; inactive means no such curve, though single readings can be large; an effect the other way counts as inactive or inconclusive. Potency means the concentration at half of the fitted maximal effect.

SMILES | POLI inh | WRN helicase inh | POLB inh | FEN1 inhibitor | POLH inh | POLK inh
Cc1ccc2nc(-c3ccc(NC(=O)CSc4ccccc4)cc3)[nH]c2c1 | 35µM* | -7%[57.1 µM] | 22µM* | -5% | -11% | -4%[60.1 µM]
C=C(NC(=O)C(=C)NC(=O)c1csc(C2=NC3c4csc(n4)C4NC(=O)c5csc(n5)C(C(C)(O)C(C)O)NC(=O)C5CSC(=N5)/C(=C/C)NC(=O)C(C(C)O)NC(=O)c5csc(n5)C3(CC2)NC(=O)C(C)NC(=O)C(=C)NC(=O)C(=C)NC(=O)C(C(C)C)NC2C=Cc3c(C(C)O)cc(nc3C2O)C(=O)OC4C)n1)C(N)=O (centres undefined) | 22µM* | ? | . | 2% | ? | -19%
COc1ccc(NC(=O)Cn2nnc(-c3nc(-c4ccncc4)no3)c2N)cc1OC | 25% | . | 79µM* | 12% | . | -6%
CCCCCCCCCC[n+]1ccc(/C=C/c2c(C)[nH]c3ccccc23)c2ccccc21 | 59% | . | . | 45µM* | . | ?
CCn1c(C)cc(C(=O)CSc2nnc(-c3ccco3)o2)c1C | -22% | 1% | . | -13% | -9% | -10%
COc1cc(OC)c(/C=C/c2nccc3ccccc23)c(OC)c1 | ? | . | . | 4µM* | . | ?
C/C(=N/NC(=O)C(O)(c1ccccc1)c1ccccc1)c1ccc([N+](=O)[O-])o1 | ? | -10% | 13µM* | -1% | 79µM* | -15%
O=C(Cc1ccccc1)Nc1ccc(NC(=O)c2ccccc2)nc1 | 76% | -2% | 63µM* | 4% | 6% | -5%
CCC1CN(C(=O)N2CCC(C(=O)NCCN(CC)CC)CC2)c2cc(C)ccc2O1 (centres undefined) | 5% | . | 1% | -7% | -4% | 1%
CC1=C(C(=O)O)N2C(=O)C(NC(=O)c3c(F)cccc3F)C2SC1 (centres undefined) | -6% | 3% | . | 4% | -2% | -13%
O=C(COc1ccccc1/C=C\c1nc(O)c([N+](=O)[O-])c(=O)[nH]1)Nc1ccccc1 | ? | ? | -3% | -22% | 28µM* | -11%
COc1ccc2[nH]c3nc(SCC(=O)NNC(=O)c4ccc(OC)c(OC)c4)nnc3c2c1 | 0% | -34% | 15% | 4% | ? | 3%
Cn1c2ccccc2c2cc(/C=N/NC(=O)c3ccc(N)cc3)ccc21 | ? | -4% | 10µM* | -7% | ? | ?
COc1ccc(S(=O)(=O)N2CCC(N3CCCC3)CC2)cc1 | 9% | 5% | -11% | 0% | -22% | -14%
CC(/C=C/C=C(\C)C(=O)O[C@@H]1O[C@H](CO[C@@H]2O[C@H](CO)[C@@H](O)[C@H](O)[C@H]2O)[C@@H](O)[C@H](O)[C@H]1O)=C\C=C\C=C(C)\C=C\C=C(/C)C(=O)O[C@@H]1O[C@H](CO[C@@H]2O[C@H](CO)[C@@H](O)[C@H](O)[C@H]2O)[C@@H](O)[C@H](O)[C@H]1O | . | . | . | . | . | 21µM*
O=C(N/N=C/c1ccccn1)c1cc(-c2ccc(Cl)s2)[nH]n1 | 27% | -15% | 35µM* | -14% | -11% | -7%
Cc1nn(-c2ccccn2)c2c1-c1nc(N)sc1CC2 | 3.2µM* | . | . | ? | . | -22%
O=C(Cc1ccc(Cl)cc1)N/N=C/c1ccc(O)c(O)c1 | . | -19% | . | . | ? | .
O=C(CNC(=O)c1cc(Cl)nc2ccccc12)Nc1ccccc1Br | 22% | 4% | . | 6% | -2% | -14%
O=C(O)C1C(c2ccccc2)C(C(=O)OCc2ccco2)C1c1ccccc1 (centres undefined) | ? | -27% | ? | -15% | 79µM* | -26%
CCC(=O)N1CCc2cc(Br)cc(S(=O)(=O)N3CCCC(C(=O)NCc4ccc(OC)cc4)C3)c21 (centres undefined) | -4% | . | -1% | -2% | 2% | 3%
O=C(CN1CCN(S(=O)(=O)c2ccc(Br)cc2)CC1)N/N=C/c1ccncc1 | -4% | -4% | -2% | -3% | -13% | -16%
O=C(O)C1Nc2c(Cl)cc(Cl)cc2C2C=CCC12 (centres undefined) | 4µM* | 10µM* | ? | 22µM* | 2.8µM* | 8.9µM*
Cc1nnc(SC(C)C(=O)NC2CCCCC2)s1 (centres undefined) | 17% | 7% | . | 3% | 3% | 2%
O=C(O)c1c2c(nc3ccc(Cl)cc13)CCC2 | 20% | -3%[11.6 µM] | 16µM* | -11% | ? | -25%
SMILES | POLI inh | WRN helicase inh | POLB inh | FEN1 inhibitor | POLH inh | POLK inh
O=C(N/N=C/c1cc(Cl)ccc1O)c1ccc(Br)cc1 | ? | 0%[57.1 µM] | 10µM* | ? | ? | ?
CCOC(=O)C1CCC(CN(Cc2ccccc2)S(=O)(=O)c2ccc(Cl)cc2)CC1 (centres undefined) | -4% | . | 10% | -19% | -8% | -12%[60.1 µM]
O=c1c2cc(F)ccc2sn1-c1ccc(F)cc1 | -11% | -1% | . | 79µM* | 9% | -16%
CCCCCCCCCCCC[n+]1ccc(C)c2ccccc21 | ? | . | . | 35µM* | . | -11%
CC(C)(C)n1nc2c(c1NC(=O)COc1ccc(F)cc1)CS(=O)(=O)C2 | -1% | 3% | ? | 15% | -4% | -7%
CC(Sc1ccsc1[N+](=O)[O-])C(=O)NCc1ccco1 (centres undefined) | ? | -15% | 22µM* | -4% | 40µM* | ?
NC(=O)COC(=O)c1cc(-c2ccco2)nc2ccccc12 | ? | -9%[11.6 µM] | ? | ? | 45µM* | ?
Nc1c(C(=O)OCC(=O)Nc2cccc([N+](=O)[O-])c2)[nH]c(=O)[nH]c1=O | ? | ? | . | ? | 25µM* | -32%
Cc1ccc2nc(SCC(=O)Nc3ccc(C(N)=O)cc3)[nH]c2c1 | 15% | -33% | -30% | 6% | -18% | 2%
Cc1ccc(S(=O)(=O)N2CCN(CCOc3c(Cl)cccc3Cl)CC2)cc1C | -7% | -12% | . | 9% | -20% | -4%
COc1ccc(OCCCCc2c(C)n[nH]c2C)cc1 | 79µM* | -5% | . | -19% | 10% | 3%
O=c1c(Cl)c(Cl)cnn1Cc1nnc(-c2ccccc2Br)o1 | ? | -35%[57.1 µM] | 40µM* | 12% | 79µM* | -17%
Cc1cc(C)cc(N2CC(O)=C(c3nc4ccccc4c(=O)[nH]3)C2=N)c1 | ? | 50µM* | -27% | ? | ? | ?
O=C(COc1ccc(/C=N/NC(=O)c2ccncc2)cc1)Nc1ccccc1 | 10% | -21% | ? | 1% | -12% | -7%
O=C(/C=C/c1ccc2c(c1)OCO2)c1ccc(O)cc1O | ? | -11% | . | 1% | -25% | -2%
O=C(c1cccc(N2C(=O)C3CC=CCC3C2=O)c1)N1CCN(c2ccccc2)CC1 (centres undefined) | -9%[58.9 µM] | 9% | 45µM* | 17% | -20% | -4%
Cc1onc(-c2c(Cl)cccc2Cl)c1C(=O)NCc1ccc(S(N)(=O)=O)cc1 | -10% | 7% | 14% | -1% | -11% | 15%
Cc1ccc(NC(=O)c2cc3c(s2)CCCC3)cc1 | 44% | -13% | 3% | 6% | -12% | -16%

High-throughput results deposited in PubChem by National Center for Advancing Translational Sciences (NCATS).
